Results taken from PubChem BioAssay AID485313 (National Center for Advancing Translational Sciences (NCATS), 2010).
In all, about 320,000 compounds went through this assay and about 7,600 (2.4%) were called active. About 3% were inconclusive and are not listed. Shown is part of a subset that was picked to be rich in actives. Unmarked numbers belong to inactive results. Calls come from the whole dose curve; as a rule, active = well fitted activation curve with a large enough effect; inconclusive = small, poorly fitted or top-dose-only effect; inactive = no such curve, though single readings can be large or run the other way.

experiment: qHTS Assay for NPC1 Promoter Activators; details: Huh7 NPC1 promoter luciferase reporter, 24 h; series mostly up to 9.22 µM; activation: at the top concentration; note: nearly all actives have a fitted effect of over 60% in size; for activation: % of control where 0% means no effect
Summary of the method: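 Luciferase expression driven by the NPC1 promoter was measured in stably transfected Huh7 cells after a 24 h compound incubation, using a luciferase reagent and a luminescence read.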
Potency is the fitted concentration of half-maximal effect.

Row | SMILES | activation [%] | Potency
1 | O=C(Nc1ccccc1)c1cc2ccccc2[nH]1 |  | 3.98 µM (active)
2 | CSc1ccccc1OCc1cc(C(=O)N(C)CCc2c(C)n[nH]c2C)no1 | -11.9 | 
3 | Cc1nnc(C)n1/N=C/c1ccc(C(C)C)cc1 |  | inactive
4 | C[C@H](NC(=O)c1[nH]cnc1C(=O)Nc1nccs1)c1ccccc1 | -2.02 | 
5 | CCN(CC(=O)Nc1ccccc1C(=O)NC1CC1)Cc1cccs1 | -1.35 | 
6 | CC(=O)Nc1ccc(S(=O)(=O)NC(C)C(=O)OCCOc2ccc(F)cc2)cc1 (stereo not drawn) | 0.67 | 
7 | CCOC(=O)Cc1csc(SCC(=O)Nc2ccc(C)cc2F)n1 | -5.48 | 
8 | N#CCC(=O)Nc1ccc(C(=O)OCC(=O)Nc2sc3c(c2C#N)CCCC3)cc1 | -0.499 | 
9 | COc1ccc(S(=O)(=O)N2CCC(C(=O)N3CCCC3)CC2)cc1C | -2.33 | 
10 | O=C(NCc1cccnc1)c1cccc(-c2cc3ccccc3oc2=O)c1 | 9.51 | 
11 | CCCC(NCC(=O)Nc1ccccc1C(=O)NC1CC1)c1ccccc1 (stereo not drawn) | -3.13 | 
12 | CCOC(=O)c1c(C)[nH]c(C(=O)OCC(=O)c2ccc(OC)cc2OC)c1C | -10.1 | 
13 | COc1ccccc1C1=CC(=O)C[C@H](c2ccc(F)cc2)C1 | -0.292 | 
14 | CC(=O)NCCC(=O)Nc1cc(S(=O)(=O)N2CCCCC2)ccc1Oc1cccc(C)c1 | -0.163 | 
15 | CCOC(=O)CSc1nnc(CNc2nc(-c3ccccc3)cs2)n1C | -0.901 | 
16 | O=C(O)c1[nH]c2ccccc2c1C(c1cccc(O)c1)c1c(C(=O)O)[nH]c2ccccc12 | -0.0937 | 
17 | COc1ccccc1N1CCN(/N=C/c2ccc(O)cc2O)CC1 |  | 2.82 µM (active)
18 | Cc1ccsc1C(=O)NC1CCCCC1C (stereo not drawn) | 0.949 | 
19 | COc1ccccc1N1CCN(C(=O)C2Cc3ccccc3CN2C(=O)c2ccco2)CC1 (stereo not drawn) | -3.03 | 
20 | N#C/C(=C(/O)COC(=O)COc1ccc(Cl)cc1)c1nc2ccccc2[nH]1 | -1.83 | 
21 | CCOc1ccc(NC(=O)CN(C)C(=O)Cc2sc(C)nc2-c2ccc(F)cc2)cc1OCC | -4.47 | 
22 | O=C(c1ccc2nc(N3CCOCC3)sc2c1)N1CCN(c2ccc(Cl)cc2)CC1 | 2.53 | 
23 | COc1cc(C(=O)OCC(=O)NC23CC4CC(CC(C4)C2)C3)cc(OC)c1OC | 0.787 | 

Row | SMILES | activation [%] | Potency
24 | COc1cccc(NC(=O)CN(C)CC(=O)c2c(N)n(Cc3ccccc3)c(=O)n(C)c2=O)c1 | -2.46 | 
25 | C(=N\n1cnnc1)/c1cccnc1 | -2.15 | 
26 | CCC(=O)c1ccc(OCC(=O)N(CC)CC2COc3ccccc3O2)cc1 (stereo not drawn) | 2.33 | 
27 | COCCn1c(C)cc(C(=O)COC(=O)CNC(=O)c2ccco2)c1C | -2.34 | 
28 | CCCn1c(N)c(N(CCOC)C(=O)C2CCCC2)c(=O)[nH]c1=O | -2.43 | 
29 | O=[N+]([O-])c1ccc2c(c1)Nc1nc3ccccc3nc1N2 | -0.0231 | 
30 | CCOc1ccc(N/C=C/C(=O)c2ccccc2)cc1 |  | 0.316 µM (active)
31 | CC(Sc1nnc(C2CC2)n1C1CC1)C(=O)Nc1ccc(C(N)=O)cc1 (stereo not drawn) | -0.479 | 
32 | O=[N+]([O-])c1cccc(/C=N/Nc2ncc(Br)cn2)c1 |  | 2.82 µM (active)
33 | COc1ccc2nc(NC(=O)c3ccc(Br)s3)sc2c1 |  | 3.98 µM (active)
34 | CC(C)c1ccc(S(=O)(=O)N2CCN(C(C)C(=O)NC3CCCC3)CC2)cc1 (stereo not drawn) | 4.65 | 
35 | CC(C)c1ccc(C(=O)NCCCc2ccccc2)cc1 |  | 2.82 µM (active)
36 | Cc1ccc(S(=O)(=O)N(Cc2ccc(Cl)cc2)c2ccccc2C(=O)NCc2cccnc2)cc1 | -3.62 | 
37 | Cc1ccccc1-c1nnn(CC(=O)c2ccc(S(=O)(=O)N3CCCC3)cc2)n1 | 0.639 | 
38 | CCc1cccc(C)c1N1C(=O)CN(Cc2ccccc2)C1=S | 0.289 | 
39 | COc1ccc(/C=N/Nc2nc3ccccc3o2)cc1OC |  | 2 µM (active)
40 | COc1ccccc1-n1cnc2cc(C(=O)NCC3CCCO3)ccc21 (stereo not drawn) | 1.81 | 
41 | CSCCC(NC(=O)COc1ccccc1)C(=O)N(C)CC(=O)Nc1ccc(C)cc1 (stereo not drawn) | -2.11 | 
42 | O=C(CCNS(=O)(=O)c1ccc(Br)cc1)NCC1CCCO1 (stereo not drawn) | -0.538 | 
43 | Cc1ccc(C(=O)NNc2ncnc3ccccc23)cc1 |  | 3.16 µM (active)
44 | COc1ccc(CNC(=O)c2ccc(NS(=O)(=O)c3ccc4[nH]c(=O)[nH]c4c3)cc2)cc1OC | 0.755 | 
45 | CN=c1scc(-c2cc(OC)ccc2OC)n1/N=C/c1c(C)[nH]c2ccccc12 | -0.11 | 
46 | Cc1ccc(S(=O)(=O)NCC(=O)Nc2ccc3c(c2)OCCO3)cc1 | -5.21 | 

Row | SMILES | activation [%] | Potency
47 | Cc1nc(SCC(=O)NC2CCCCC2C)c(C#N)c(C)c1C (stereo not drawn) | -2.69 | 
48 | Cc1ccc(-c2csc(NC3OC(=O)c4ccccc43)n2)cc1 (stereo not drawn) | -12.3 | 
49 | O=C(Nc1ccccc1)c1ccc2c(c1)OCO2 |  | 2.82 µM (active)
50 | CCCn1c(N)c(C(=O)CSc2nnc3n2CCCCC3)c(=O)[nH]c1=O | 0.178 | 
51 | Cc1nc(NC(=O)c2ccc3c(c2)OCCO3)ccc1Br |  | 1 µM (active)
52 | O=C(/C=C/c1ccc2c(c1)OCO2)NCc1ccc(F)cc1 | 1.01 | 
53 | COC(=O)CNS(=O)(=O)c1ccc(Cc2ccc(S(=O)(=O)NCC(=O)OC)cc2)cc1 |  | 0.631 µM (active)
54 | CCOc1cc(NC(=O)Nc2ccccc2)c(OCC)cc1NC(=O)CC | -0.529 | 
55 | O=C(Nc1ccc(NC(=O)c2cccs2)cc1)c1ccc2ccccc2c1 | 0.298 | 
56 | COc1ccccc1NC(=O)COC(=O)COc1ccccc1F | 0.971 | 
57 | CCc1ccccc1NC(=O)CSc1nnc(-c2ccncc2)o1 | -0.244 | 
58 | Cc1noc(NS(=O)(=O)c2ccc(N/C=C/C(=O)c3ccccc3)cc2)c1C | 9.13 | 
59 | O=C(Nc1ccc([N+](=O)[O-])cc1)OCCc1ccccn1 |  | 3.55 µM (active)
60 | COc1ccc(/C=N/Nc2nc3ccccc3c(=O)[nH]2)cc1 |  | 3.16 µM (active)
61 | CCC(C)N(C(=O)CSc1nnnn1-c1ccccc1OC)C1CCS(=O)(=O)C1 (stereo not drawn) | 4.75 | 
62 | COc1ccc(C(=O)COC(=O)c2ccc([N+](=O)[O-])s2)cc1OC | -2.25 | 
63 | CSc1ccccc1OCc1cc(C(=O)N2C[C@H]3CC[C@H]2C3)no1 |  | 2.82 µM (active)
64 | CCC(=O)NC(=Nc1nc2ccccc2s1)NC(=O)CC |  | 1.26 µM (active)
65 | Cc1ccc(C)c(C(=O)COC(=O)Cn2[nH]c(=O)c3ccccc3c2=O)c1 | 0.0714 | 
66 | CCCCN(C(=O)C1=NN(c2cc(C)ccc2C)C(=O)CC1)c1c(N)n(CCC)c(=O)[nH]c1=O | -0.22 | 
67 | Cc1nnc(NC(=O)c2ccc3nccnc3c2)s1 | 10.6 | 
68 | O=S(=O)(NC1CCN(S(=O)(=O)c2ccc3c(c2)OCCO3)CC1)c1c(F)cccc1F | -2.67 | 
